Laboratory results taken from PMC5540273 (PLoS ONE, 2017).

Key:
Details in all cases: concentration: 1 μM, replicates: in singlicate; n = 1
AAK1 = tested on: AAK1
ABL1-nonphosphorylated = tested on: ABL1-nonphosphorylated
ABL1-phosphorylated = tested on: ABL1-phosphorylated
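Also: KINOMEscan kinase panel screen.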

| Structure (SMILES) | %Inh (AAK1) [%] | %Inh (ABL1-nonphosphorylated) [%] | %Inh (ABL1-phosphorylated) [%] |
| --- | --- | --- | --- |
| O=C(NCCCN1CCCC1=O)c1cnc(NCc2cc(Cl)ccc2Cl)nc1NC1CCNCC1 | 0 | 0 | 0 |
| Cl.Fc1ccccc1COc1ccc(Nc2ncnc3ccc(-c4nnc(C(F)(F)F)o4)cc23)cc1Cl [GW424170] | 0 | 0 | 0 |
| O=C(Nc1n[nH]c2nc(-c3ccco3)c(Br)cc12)c1ccc(CN2CCCC2)cc1.O=C(O)[C@H](O)[C@@H](O)C(=O)O [SB-742352] | 0 | 63 | 36 |
